From PubChem BioAssay (EPA / NIEHS)
Active and inactive are the calls of the source. Rule for the calls: active = hit-call score of the fitted dose curve at least 0.9, where 1 is the maximum; inactive = score below 0.9.

How the values were obtained:
[1] = ATG_GLI_CIS: Attagene CIS-FACTORIAL HepG2 Assay for human Zinc Finger Protein GLI1 (AID 2282945); conditions: HepG2, Attagene cis-factorial reporter mRNA, GLI element; actives raise or lower the signal
Procedure, shortened: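 Bidirectional curve fits relative to DMSO, using reporter mRNA levels from RT-PCR plus capillary electrophoresis. Cells were HepG2 transiently carrying cis-regulated reporter constructs, harvested 24 h after dosing.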

[2] = molecular target: Bile acid receptor (Homo sapiens) (UniProt Q96RI1); test: ATG_IR1_CIS: Attagene CIS-FACTORIAL HepG2 Assay for human Nuclear Receptor Subfamily 1 Group H Member 4 (NR1H4), IR1 submotif (AID 2282946); conditions: IR1 reporter transcription, actives raise or lower the signal
Procedure, shortened: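 Cells (human HepG2) carry transiently transfected cis-promoter reporter transcription units. Compounds are incubated 24 h, total RNA is reverse-transcribed and amplified, and labelled fragments are resolved by capillary electrophoresis. Curves use DMSO as baseline.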

[3] = ATG_GRE_CIS: Attagene CIS-FACTORIAL HepG2 Assay for human Glucocorticoid Response Elements (GRE) (AID 2282947); conditions: HepG2 GRE cis-reporter, Attagene multiplex mRNA; actives raise or lower the signal
Procedure, shortened: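 Transient MRTU transfection of human HepG2 liver cells; cis-regulated reporters report endogenous factors. 24 h dosing → RNA isolation → RT-PCR → 6-FAM primer extension → HpaI cut → CE fragment analysis. Bidirectional fit, DMSO negative control.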

[4] = ATG_ISRE_CIS: Attagene CIS-FACTORIAL HepG2 Assay for human Interferon Regulatory Factor 1 (IRF1) binding to an Interferon-Stimulated Response Element (ISRE) (AID 2282948); conditions: HepG2 ISRE cis-reporter (Attagene), mRNA transcription readout; actives raise or lower the signal
Procedure, shortened: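 HepG2 cells transiently transfected with multiplexed cis-promoter reporter units; after 24 h compound exposure, reporter mRNA quantified by RT-PCR, FAM labelling, HpaI digestion and capillary electrophoresis. Bidirectional fit versus DMSO baseline.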

[5] = ATG_M_32_CIS: Attagene CIS-FACTORIAL HepG2 Assay for M32 Transcription Factor (Internal Marker) (AID 2282949); conditions: HepG2 Attagene cis-factorial M32 reporter, mRNA; actives raise or lower the signal;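 note: background control marker of the multiplexed CIS panel rather than a real target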
Procedure, shortened: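 Fluorescent capillary electrophoresis peaks of HpaI-digested, FAM-labelled RT-PCR reporter products give the signal. Source: transiently transfected human liver HepG2 cells, 24 h after chemical dosing; bidirectional fitting against DMSO.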

[6] = ATG_M_06_CIS: Attagene CIS-FACTORIAL HepG2 Assay for M06 Transcription Factor (Internal Marker) (AID 2282950); conditions: HepG2 Attagene CIS-FACTORIAL M06 internal marker reporter; actives raise or lower the signal
Procedure, shortened: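 One of many multiplexed endpoints: HepG2 reporter mRNA after 24 h dosing, detected by RT-PCR and capillary electrophoresis fluorescence; gain or loss of signal analysed against DMSO.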

[7] = molecular target: Hypoxia-inducible factor 1-alpha (Homo sapiens) (UniProt Q16665); test: ATG_HIF1a_CIS: Attagene CIS-FACTORIAL HepG2 Assay for human Hypoxia Inducible Factor 1 (HIF1A) (AID 2282951); conditions: HepG2 Attagene cis-factorial HIF1a reporter transcription; actives raise or lower the signal
Procedure, shortened: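 HepG2, transient cis-reporter library, 24 h dosing. RNA → RT (oligo dT) → PCR → 6-FAM primer extension → HpaI → CE. Bidirectional curve fit vs DMSO.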

[8] = molecular target: Heat shock factor protein 1 (Homo sapiens) (UniProt Q00613); test: ATG_HSE_CIS: Attagene CIS-FACTORIAL HepG2 Assay for human Heat Shock Transcription Factor 1 (HSE) (AID 2282953); conditions: HepG2 HSE cis-reporter, Attagene RNA transcription; actives raise or lower the signal
Procedure, shortened: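 Using HepG2 with transfected cis-driven reporter constructs, compound effects on endogenous factor activity are scored as reporter mRNA change at 24 h. Detection: RT-PCR, HpaI digestion, capillary electrophoresis; bidirectional fitting to DMSO.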

[9] = ATG_MRE_CIS: Attagene CIS-FACTORIAL HepG2 Assay for human Metal Responsive Element (MRE) (AID 2282954); conditions: HepG2 MRE cis-reporter transcription, Attagene multiplex; actives raise or lower the signal
Procedure, shortened: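 Transient MRTU transfection of HepG2 (FuGene 6); 24 h dosing; total RNA → oligo(dT) RT, PCR, 6-FAM primer extension, HpaI cut, CE. Bidirectional fit vs DMSO.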

[10] = molecular target: Paired box protein Pax-6 (Homo sapiens) (UniProt P26367); test: ATG_Pax6_CIS: Attagene CIS-FACTORIAL HepG2 Assay for human Paired Box 6 (PAX6) (AID 2282956); conditions: HepG2 CIS-FACTORIAL PAX6 reporter transcription, RNA readout; actives raise or lower the signal
Procedure, shortened: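 HepG2 cells transiently transfected with multiplexed cis-promoter reporter units (endogenous TF activity) were dosed for 24 h. Reporter mRNA was quantified by RT-PCR, 6-FAM labeling, HpaI digestion and capillary electrophoresis; bidirectional fitting versus DMSO baseline.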

[11] = ATG_PXRE_CIS: Attagene CIS-FACTORIAL HepG2 Assay for human Pregnane X Receptor Element (PXRE) (AID 2282957); conditions: HepG2 Attagene CIS-FACTORIAL PXRE reporter, mRNA; actives raise or lower the signal
Procedure, shortened: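 HepG2 cells transiently transfected with cis-element-driven multiplexed reporter units; after 24 h chemical exposure, reporter mRNA measured by RT-PCR, 6-FAM labelling, HpaI digestion and capillary electrophoresis. Bidirectional fitting relative to DMSO.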

[12] = ATG_PPRE_CIS: Attagene CIS-FACTORIAL HepG2 Assay for human Peroxisome Proliferator-activated Response Element (PPRE) (AID 2282958); conditions: HepG2 PPRE cis-element reporter, Attagene transcription factor profiling; actives raise or lower the signal
Procedure, shortened: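 Transcript-level reporter induction in transfected HepG2 cells after 24 h chemical exposure, quantified by fluorescence from RT-PCR products separated by capillary electrophoresis.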

[13] = ATG_RORE_CIS: Attagene CIS-FACTORIAL HepG2 Assay for human RAR-related Orphan Receptor Element (RORE) (AID 2282959); conditions: HepG2 Attagene cis-factorial RORE reporter, mRNA; actives raise or lower the signal
Procedure, shortened: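 Multiplexed reporter assay measuring mRNA induction from a cis promoter element in transiently transfected HepG2 cells after 24 h treatment. Detection via RT-PCR and capillary electrophoresis fluorescence; DMSO serves as baseline.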

[14] = ATG_Sox_CIS: Attagene CIS-FACTORIAL HepG2 Assay for human SRY-box transcription factor (SOX) (AID 2282960); conditions: HepG2 Attagene cis-factorial SOX reporter, mRNA; actives raise or lower the signal
Procedure, shortened: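 Cells were transfected with reporter constructs under cis-regulatory promoters, then exposed to chemicals for 24 h. Reporter transcripts were quantified by fluorescence after RT-PCR and capillary electrophoresis; activity was fitted in both directions against DMSO.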

[15] = molecular target: Transcription factor Sp1 (Homo sapiens) (UniProt P08047); test: ATG_Sp1_CIS: Attagene CIS-FACTORIAL HepG2 Assay for human Specificity Protein 1 (Sp1) (AID 2282961); conditions: HepG2 Sp1 cis-reporter transcription, actives raise or lower the signal
Procedure, shortened: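 Measures mRNA induction of an Sp1-linked reporter in HepG2 cells 24 h post-dosing. Multiplexed reporters read by RT-PCR and capillary electrophoresis; DMSO serves as negative control and baseline.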

[16] = ATG_SREBP_CIS: Attagene CIS-FACTORIAL HepG2 Assay for human Sterol Regulatory Element Binding (SREBP) (AID 2282962); conditions: HepG2 Attagene cis-factorial SREBP reporter, mRNA; actives raise or lower the signal
Procedure, shortened: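 HepG2 cells transiently transfected with multiplexed cis-element reporter units report endogenous transcription factor activity. After 24 h of chemical exposure, reporter mRNA was quantified by RT-PCR, 6-FAM labelling, HpaI digestion and capillary electrophoresis; bidirectional fits used DMSO as baseline.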

[17] = ATG_TA_CIS: Attagene CIS-FACTORIAL HepG2 Assay for human TA Basal Promoter (AID 2282964); conditions: HepG2 Attagene CIS-factorial TA basal promoter reporter; actives raise or lower the signal
Procedure, shortened: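 Transient MRTU transfection of HepG2 preceded 24 h compound exposure. Reporter mRNA levels were then read by RT-PCR with capillary electrophoresis, and this background-control endpoint was fitted bidirectionally to DMSO.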

[18] = molecular target: Hepatocyte nuclear factor 6 (Homo sapiens) (UniProt Q9UBC0); test: ATG_HNF6_CIS: Attagene CIS-FACTORIAL HepG2 Assay for human Hepatocyte Nuclear Factor 6 (HNF6) (AID 2282952); conditions: HepG2 Attagene cis-factorial HNF6 reporter transcription; actives raise or lower the signal
Procedure, shortened: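 HepG2 cells transiently transfected with cis-element-driven multiplexed reporter units measuring endogenous transcription factor activity. After 24 h exposure, reporter mRNA quantified by RT-PCR, FAM-labelled fragments and capillary electrophoresis; bidirectional fitting versus DMSO.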

[19] = molecular target: Signal transducer and activator of transcription 3 (Homo sapiens) (UniProt P40763); test: ATG_STAT3_CIS: Attagene CIS-FACTORIAL HepG2 Assay for human Signal Transducer and Activator of Transcription 3 (STAT3) (AID 2282963); conditions: HepG2, Attagene cis-factorial STAT3 reporter transcription; actives raise or lower the signal
Procedure, shortened: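 Endogenous STAT3-responsive cis-element activity was read in transiently transfected HepG2 cells after 24 h treatment. Reporter transcripts were quantified via RT-PCR and capillary electrophoresis, with DMSO as negative control and bidirectional curve fitting.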

[20] = ATG_PBREM_CIS: Attagene CIS-FACTORIAL HepG2 Assay for human Phenobarbital-responsive Enhancer Module (PBREM) (AID 2282955); conditions: HepG2 PBREM cis-reporter, Attagene multiplexed transcription; actives raise or lower the signal
Procedure, shortened: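 HepG2, transient MRTU transfection, 24 h dosing; RNA → oligo(dT) RT → PCR → 6-FAM extension → HpaI → CE. Bidirectional fit vs DMSO.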

Measured: AC50

Sequence of Heat shock factor protein 1 (Homo sapiens) (Q00613 whole entry, looked up): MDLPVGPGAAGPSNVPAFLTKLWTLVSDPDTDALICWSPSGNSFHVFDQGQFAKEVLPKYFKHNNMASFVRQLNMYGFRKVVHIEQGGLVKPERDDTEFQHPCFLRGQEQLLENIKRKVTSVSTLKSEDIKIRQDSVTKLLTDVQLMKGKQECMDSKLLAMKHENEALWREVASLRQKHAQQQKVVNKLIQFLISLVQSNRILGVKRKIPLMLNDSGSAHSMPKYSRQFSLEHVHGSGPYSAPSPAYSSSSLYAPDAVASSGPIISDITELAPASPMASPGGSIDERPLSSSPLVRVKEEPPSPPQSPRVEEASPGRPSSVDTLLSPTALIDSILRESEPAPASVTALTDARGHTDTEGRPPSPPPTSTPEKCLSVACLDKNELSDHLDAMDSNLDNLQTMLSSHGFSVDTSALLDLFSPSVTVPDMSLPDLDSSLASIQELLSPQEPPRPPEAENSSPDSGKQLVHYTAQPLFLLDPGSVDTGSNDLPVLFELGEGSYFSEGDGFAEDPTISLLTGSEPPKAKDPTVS
Sequence of Paired box protein Pax-6 (Homo sapiens) (P26367 whole entry, looked up): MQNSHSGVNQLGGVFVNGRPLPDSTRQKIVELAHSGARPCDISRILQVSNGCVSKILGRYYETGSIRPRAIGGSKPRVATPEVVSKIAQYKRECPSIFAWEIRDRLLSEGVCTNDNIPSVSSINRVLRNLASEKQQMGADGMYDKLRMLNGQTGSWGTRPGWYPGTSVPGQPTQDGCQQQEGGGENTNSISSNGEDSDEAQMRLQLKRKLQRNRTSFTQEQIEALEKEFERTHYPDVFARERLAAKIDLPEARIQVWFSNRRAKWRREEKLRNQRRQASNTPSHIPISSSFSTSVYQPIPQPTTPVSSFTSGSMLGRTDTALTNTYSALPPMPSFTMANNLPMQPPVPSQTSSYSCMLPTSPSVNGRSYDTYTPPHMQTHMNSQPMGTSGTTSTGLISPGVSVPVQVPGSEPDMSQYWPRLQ
Sequence of Bile acid receptor (Homo sapiens) (Q96RI1 whole entry, looked up, the tested form may be a part): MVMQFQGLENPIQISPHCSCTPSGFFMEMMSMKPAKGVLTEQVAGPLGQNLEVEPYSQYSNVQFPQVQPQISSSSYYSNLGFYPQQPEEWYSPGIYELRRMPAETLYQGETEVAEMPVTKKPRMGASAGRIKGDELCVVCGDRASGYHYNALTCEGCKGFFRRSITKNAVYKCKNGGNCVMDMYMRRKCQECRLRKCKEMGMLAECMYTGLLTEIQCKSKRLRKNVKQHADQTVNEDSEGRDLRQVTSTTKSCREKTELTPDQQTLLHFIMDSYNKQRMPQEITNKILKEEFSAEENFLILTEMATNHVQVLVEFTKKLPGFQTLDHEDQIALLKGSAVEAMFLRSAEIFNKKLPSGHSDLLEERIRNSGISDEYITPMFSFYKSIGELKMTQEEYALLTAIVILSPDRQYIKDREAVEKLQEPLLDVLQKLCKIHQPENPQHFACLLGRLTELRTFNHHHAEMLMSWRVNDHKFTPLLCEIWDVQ
Sequence of Signal transducer and activator of transcription 3 (Homo sapiens) (P40763 whole entry, looked up): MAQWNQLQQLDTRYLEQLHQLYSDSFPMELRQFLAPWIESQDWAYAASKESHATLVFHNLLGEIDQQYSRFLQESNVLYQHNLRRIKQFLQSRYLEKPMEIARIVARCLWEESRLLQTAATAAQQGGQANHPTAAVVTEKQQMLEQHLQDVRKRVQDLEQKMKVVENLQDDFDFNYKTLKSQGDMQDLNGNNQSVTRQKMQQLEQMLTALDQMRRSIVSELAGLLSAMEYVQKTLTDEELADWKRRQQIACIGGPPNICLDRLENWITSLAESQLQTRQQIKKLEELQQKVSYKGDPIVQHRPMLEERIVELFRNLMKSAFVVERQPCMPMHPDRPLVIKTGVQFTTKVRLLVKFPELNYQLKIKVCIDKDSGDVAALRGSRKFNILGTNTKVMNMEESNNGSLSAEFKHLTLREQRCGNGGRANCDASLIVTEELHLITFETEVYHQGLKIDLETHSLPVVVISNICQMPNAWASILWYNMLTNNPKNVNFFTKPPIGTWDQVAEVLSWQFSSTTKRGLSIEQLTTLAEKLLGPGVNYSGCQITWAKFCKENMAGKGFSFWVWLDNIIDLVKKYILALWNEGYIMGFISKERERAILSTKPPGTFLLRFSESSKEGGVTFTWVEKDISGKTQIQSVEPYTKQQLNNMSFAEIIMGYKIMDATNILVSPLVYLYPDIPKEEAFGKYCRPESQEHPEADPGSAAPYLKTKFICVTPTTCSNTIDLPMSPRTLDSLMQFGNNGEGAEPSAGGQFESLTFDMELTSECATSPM
Sequence of Transcription factor Sp1 (Homo sapiens) (P08047 whole entry, looked up): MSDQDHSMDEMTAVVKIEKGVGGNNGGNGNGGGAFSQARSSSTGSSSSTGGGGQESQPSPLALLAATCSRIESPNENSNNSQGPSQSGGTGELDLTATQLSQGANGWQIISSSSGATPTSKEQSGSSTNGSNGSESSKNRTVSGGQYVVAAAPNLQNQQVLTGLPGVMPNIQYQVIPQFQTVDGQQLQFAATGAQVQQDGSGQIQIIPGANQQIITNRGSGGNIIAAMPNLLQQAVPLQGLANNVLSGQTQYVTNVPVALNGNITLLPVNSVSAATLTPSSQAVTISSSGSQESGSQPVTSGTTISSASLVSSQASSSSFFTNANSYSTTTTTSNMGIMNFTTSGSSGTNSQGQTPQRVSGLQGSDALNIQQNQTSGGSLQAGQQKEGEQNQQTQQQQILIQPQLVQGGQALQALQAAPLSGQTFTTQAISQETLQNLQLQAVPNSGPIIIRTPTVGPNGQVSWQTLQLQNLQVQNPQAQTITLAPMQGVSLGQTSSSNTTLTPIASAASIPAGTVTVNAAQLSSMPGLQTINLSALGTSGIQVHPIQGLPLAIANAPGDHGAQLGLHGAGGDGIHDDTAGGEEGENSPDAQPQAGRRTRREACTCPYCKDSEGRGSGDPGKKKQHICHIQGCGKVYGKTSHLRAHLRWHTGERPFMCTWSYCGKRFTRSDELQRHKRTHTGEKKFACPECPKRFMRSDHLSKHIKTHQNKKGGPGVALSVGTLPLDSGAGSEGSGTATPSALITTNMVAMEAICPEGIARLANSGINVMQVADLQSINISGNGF
Sequence of Hypoxia-inducible factor 1-alpha (Homo sapiens) (Q16665 whole entry, looked up): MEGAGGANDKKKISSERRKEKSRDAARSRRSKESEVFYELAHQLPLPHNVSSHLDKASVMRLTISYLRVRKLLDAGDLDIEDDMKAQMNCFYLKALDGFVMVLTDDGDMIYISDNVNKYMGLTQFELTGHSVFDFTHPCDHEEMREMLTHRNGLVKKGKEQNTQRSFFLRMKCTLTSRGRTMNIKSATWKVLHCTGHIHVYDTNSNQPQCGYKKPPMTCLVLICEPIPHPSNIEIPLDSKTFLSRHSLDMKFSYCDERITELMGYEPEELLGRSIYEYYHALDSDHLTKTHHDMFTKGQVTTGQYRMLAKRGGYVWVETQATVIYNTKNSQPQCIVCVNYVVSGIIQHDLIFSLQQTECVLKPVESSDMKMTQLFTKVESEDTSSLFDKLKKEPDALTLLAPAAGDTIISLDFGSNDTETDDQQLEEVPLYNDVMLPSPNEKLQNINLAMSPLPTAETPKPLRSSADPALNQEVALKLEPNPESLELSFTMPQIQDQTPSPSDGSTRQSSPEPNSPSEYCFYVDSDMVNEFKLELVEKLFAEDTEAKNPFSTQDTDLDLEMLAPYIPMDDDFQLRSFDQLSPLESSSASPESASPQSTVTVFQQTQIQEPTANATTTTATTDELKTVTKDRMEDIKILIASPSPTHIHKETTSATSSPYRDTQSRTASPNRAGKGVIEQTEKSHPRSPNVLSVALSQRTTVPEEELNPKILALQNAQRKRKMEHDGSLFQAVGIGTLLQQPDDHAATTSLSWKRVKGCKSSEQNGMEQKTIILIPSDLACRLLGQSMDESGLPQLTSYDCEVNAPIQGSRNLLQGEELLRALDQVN
Sequence of Hepatocyte nuclear factor 6 (Homo sapiens) (Q9UBC0 whole entry, looked up, the tested form may be a part): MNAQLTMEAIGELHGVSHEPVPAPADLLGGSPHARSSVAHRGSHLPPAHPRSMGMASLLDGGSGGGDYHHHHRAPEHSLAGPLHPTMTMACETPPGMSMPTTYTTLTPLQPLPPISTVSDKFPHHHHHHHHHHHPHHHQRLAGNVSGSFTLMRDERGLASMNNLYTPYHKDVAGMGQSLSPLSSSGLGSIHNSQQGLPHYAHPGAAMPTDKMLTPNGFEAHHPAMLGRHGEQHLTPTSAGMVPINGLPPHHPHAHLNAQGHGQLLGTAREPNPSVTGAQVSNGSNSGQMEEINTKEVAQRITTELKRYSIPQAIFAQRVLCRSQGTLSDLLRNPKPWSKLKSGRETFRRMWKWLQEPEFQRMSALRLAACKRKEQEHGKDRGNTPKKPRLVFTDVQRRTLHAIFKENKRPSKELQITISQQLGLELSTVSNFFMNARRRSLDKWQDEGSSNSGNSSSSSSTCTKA

CCC(C)c1ccccc1 (stereo unspecified)
not listed: [18] | [19] | [20]
inactive: all other assays above

CC(C)C(=O)OCCc1ccccc1
not listed: [3] | [8] | [20]
inactive: all other assays above

C=CC(C)(CCC=C(C)C)OC(=O)C=Cc1ccccc1 (stereo unspecified)
active: [11] 1.82 µM
not listed: [3]
inactive: all other assays above

CCC[Si](OC)(OC)OC
active: [11] 129 µM
not listed: [12] | [18] | [20]
inactive: all other assays above

CC(C)(C)NC(=O)[C@H]1CC[C@H]2[C@@H]3CC[C@H]4NC(=O)C=C[C@]4(C)[C@H]3CC[C@]12C
active: [9] 68.3 µM | [11] 14.1 µM
not listed: [7]
inactive: all other assays above

CC(=O)/C=C/C1C(C)=CCCC1(C)C (stereo unspecified)
active: [11] 5.09 µM
not listed: [3] | [12] | [15] | [16] | [19] | [20]
inactive: all other assays above

CCOC(=O)C1=NN(c2ccc(Cl)cc2Cl)C(C)(C(=O)OCC)C1 (stereo unspecified)
active: [8] 137 µM | [9] 66.8 µM | [11] 9.36 µM
not listed: [18] | [20]
inactive: all other assays above
